Reference: PubChem BioAssay (NCI)
This is part of a sample that, as a whole, favours compounds with a hit. Of some 79,000 tested, about 15% had one in any assay. No stated cut-off is given here; in the data, active means growth inhibition above about 70%; inactive means the rest. *1 amine or outer side, *2 acyl side, *3 side chain or, on linkers, in order; H or OH if unused. Where a SMILES comes first, the peptide text is derived from it. Bridges are numbered along the chain shown (N, C = ends). [ ]: non-standard residue; d: D form. The star is where a group is joined. X16 = CC(C)C(C)C(C(=O)[*:2])N(C)[*:1]; Picolinoyl(3-OH) = O=C(c1ncccc1O)*; NMePhg = CN[CH](C(=O)O)c1ccccc1; Hyp = O=C(O)[CH]1C[CH](O)CN1; Sar = CNCC(=O)O

Columns and labels:
[1] = NCI Yeast Anticancer Drug Screen. Data for the rad50 strain (AID 155);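 further: 0% = growth of vehicle-only cultures of the same strain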; settings: S. cerevisiae rad50 strain growth inhibition; at 50.0 µM; active compounds read high
Procedure, shortened: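 Yeast carrying a defined DNA repair defect were exposed to test compounds, and growth was compared with vehicle-treated controls to give percent inhibition.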

[2] = NCI Yeast Anticancer Drug Screen. Data for the mec2-1 strain (AID 157); settings: S. cerevisiae mec2-1 strain, at 50.0 µM, active compounds read high
Procedure, shortened: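 Test agents were screened against the mec2-1 yeast strain, with defined DNA repair or cell cycle alteration. Growth was scored as inhibition against vehicle-only controls.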

[3] = NCI Yeast Anticancer Drug Screen. Data for the sgs1 mgt1 strain (AID 161);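 further: 0% = growth of cultures given vehicle only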; settings: S. cerevisiae sgs1 mgt1 strain, at 50.0 µM, active compounds read high
Procedure, shortened: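 Genetically altered yeast, compound exposure, growth inhibition relative to vehicle.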

[4] = NCI Yeast Anticancer Drug Screen. Data for the cln2 rad14 strain (AID 165);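 further: 0% = growth equal to vehicle treated cultures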; settings: S. cerevisiae cln2 rad14 strain, at 50.0 µM, active compounds read high
Procedure, shortened: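 Growth of compound-exposed yeast (cln2 rad14 genotype) measured and expressed as inhibition relative to vehicle.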

[5] = NCI Yeast Anticancer Drug Screen. Data for the bub3 strain (AID 167); settings: S. cerevisiae bub3 mutant strain, at 50.0 µM, active compounds read high
Procedure, shortened: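 Compounds were applied to a genetically altered yeast strain carrying a cell-cycle control defect. Growth inhibition was scored against vehicle-treated controls.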

[6] = NCI Yeast Anticancer Drug Screen. Data for the mlh1 rad18 strain (AID 175); settings: S. cerevisiae mlh1 rad18 strain growth inhibition; at 50.0 µM; active compounds read high
Procedure, shortened: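 In this whole-cell yeast screen, a strain with altered DNA damage repair is challenged with compound, and its growth is measured against matched vehicle-treated controls.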

Measured: growth inhibition

CCOC(=O)/C=C/c1nc(C(=O)OCC)c(C)c(=O)[nH]1
inactive: [1] -0.55% | [2] 8.3% | [3] 22% | [4] 7% | [5] 1.25% | [6] -24.1%

CCCCCN(CCCCC)CC(O)c1cccc2c1cc(Br)c1ccccc12 (stereo unspecified)
inactive: [1] 30.7% | [2] 1.55% | [3] 8.7% | [4] 8.45% | [5] 0.85% | [6] 14.7%

N#CCCCCCCCCC(=O)O
inactive: [1] -14.6% | [2] -14.4% | [3] 6.9% | [4] -18.4% | [5] -39.5% | [6] -11.5%

C1CC2(C34CCC(CC3)C4)CCC1C2
inactive: [1] -5.15% | [2] 1.45% | [3] 14.2% | [4] 7.55% | [5] 7.1% | [6] -2.6%

CP1(=O)CC(=O)CCCCC(=O)C1
inactive: [1] 2.25% | [2] -1.6% | [3] -1.2% | [4] -25.8% | [5] 42.7% | [6] 19.6%

CSc1nc(NC2OC(COC(C)=O)C(OC(C)=O)C(OC(C)=O)C2OC(C)=O)c(-c2csc(N)n2)c(=O)n1C (stereo unspecified)
inactive: [1] -6.8% | [2] -38% | [3] -22.4% | [4] 10.2% | [5] -8.15% | [6] 13.3%

COC(=O)C1CN(c2ccccc2)CCC1=O (stereo unspecified)
inactive: [1] -28.9% | [2] -31.8% | [3] -0.55% | [4] -35.7% | [5] -10.3% | [6] -12.7%

COC(=O)C1=CN(c2ccccc2)C(=O)C1
inactive: [1] 5.5% | [2] -14.3% | [3] -6.95% | [4] -26.1% | [5] -8.7% | [6] 7.45%

CN(C)c1ccc2oc3ccccc3c2c1
inactive: [1] -4.5% | [2] -4.5% | [3] -21.4% | [4] -23.9% | [5] 5.35% | [6] -26.4%

C=C(C)CNC(C)=O
inactive: [1] -7.75% | [2] 3% | [3] 0% | [4] 0% | [5] 3.4% | [6] 1.95%

Clc1ccc(OCC(COc2ccc(Cl)cc2)(COc2ccc(Cl)cc2)COc2ccc(Cl)cc2)cc1
inactive: [1] -0.75% | [2] 2.75% | [3] -4.8% | [4] 5.9% | [5] -4.45% | [6] 0.7%

C=C1C(O)CCC2(C)C1CCC1C2CCC2(C)C(C(C)CCCC(C)C)CCC12 (stereo unspecified)
inactive: [1] -5% | [2] -5.35% | [3] -3.1% | [4] -39.6% | [5] -4.4% | [6] -2.45%

COc1ccc2nccc(SCC(=O)O)c2c1
inactive: [1] -5.25% | [2] 8.25% | [3] -29.6% | [4] 18.9% | [5] 37% | [6] 1.85%

O=C(/C(=C(/Br)I)c1ccccc1)c1ccccc1
inactive: [1] -13.8% | [2] 16% | [3] 26.6% | [4] 14.1% | [5] 42.6% | [6] 28.4%

CC(C(=O)OCc1ccccc1)(c1ccco1)N1C(=O)OC(c2ccccc2)C1c1ccccc1 (stereo unspecified)
inactive: [1] -4.35% | [2] -3.5% | [3] 4.55% | [4] -3.5% | [5] -17.1% | [6] -23.1%

O=C1C(Cc2ccc(O)cc2)NC(=S)N1c1ccccc1 (stereo unspecified)
inactive: [1] 0.6% | [2] -9.85% | [3] 24.9% | [4] -2.75% | [5] 20% | [6] -19.8%

CN(C)CCNC(=O)c1cnn(C)c1[N+](=O)[O-]
inactive: [1] 26.4% | [2] 8.75% | [3] 17.3% | [4] 13.2% | [5] 0% | [6] -59.1%

NNC(=O)c1nc[nH]c1C(=O)NN
inactive: [1] 2.95% | [2] -2.6% | [3] 21.5% | [4] -14.3% | [5] -7.6% | [6] 32%

CCNC(=O)C1CCN(Cc2c[nH]c3ccccc23)CC1
inactive: [1] -19.4% | [2] 0.1% | [3] 33.2% | [4] -12.9% | [5] 0.6% | [6] -18.1%

COC1CCC2C(C1)C(C1CCCCC1)C1CCCCC1C2C1CCCCC1 (stereo unspecified)
inactive: [1] -1.1% | [2] 8.05% | [3] -14.6% | [4] -7.25% | [5] -0.9% | [6] -7.65%

CC(C)CC1NC(=O)C(NC(=O)c2ncccc2O)C(C)OC(=O)C(c2ccccc2)N(C)C(=O)C(C)NC(=O)C(C(C)C(C)C)N(C)C(=O)CN(C)C(=O)C2CC(O)CN2C1=O (stereo unspecified) ({Picolinoyl(3-OH)}-TL[Hyp][Sar][X16]A[NMePhg]; ester 1-C; configuration not given here)
inactive: [1] 15.8% | [2] 3.65% | [3] 19.1% | [4] 3% | [5] -10.9% | [6] -2.35%

O=[N+]([O-])c1cc(/C=N\NS(=O)(=O)c2ccc(Cl)cc2)c(O)c([N+](=O)[O-])c1
inactive: [1] 26.9% | [2] 7.2% | [3] 3.9% | [4] -1.35% | [5] 8.75% | [6] 8.6%

COC(=O)CCCN1C(=O)c2ccccc2C1=O
inactive: [1] -8.15% | [2] -12.7% | [3] -20.8% | [4] -69.8% | [5] 5.6% | [6] -3.95%

COc1cc2nc(Sc3c([N+](=O)[O-])ncn3C)[nH]c2cc1OC
inactive: [1] -41.6% | [2] -33.3% | [3] -30% | [4] -23% | [5] -43.5% | [6] -46%

CS/C(=C/c1ccc2ccccc2[n+]1C)N1CCN(C)CC1
inactive: [1] -3.3% | [2] -1.25% | [3] -8.15% | [4] -12.9% | [5] -3% | [6] -0.2%

FC(F)(F)c1cccc(C=NC23CC4CC(CC(C4)C2)C3)c1
inactive: [1] -16.4% | [2] -14.6% | [3] -2.05% | [4] 10.4% | [5] -30% | [6] 8.75%

C=CCNC(=O)c1ccc[n+](CC(=O)Nc2ccccc2)c1
inactive: [1] 1% | [2] -9.75% | [3] -1.1% | [4] 9.8% | [5] 2.3% | [6] -7.6%

CCCCCC/C(C)=N/O
inactive: [1] -1.8% | [2] 3.75% | [3] 0.8% | [4] 4.85% | [5] 10.7% | [6] -6.2%

CN(C(N)=O)C1CCCC1
inactive: [1] 12% | [2] -21.3% | [3] -5.65% | [4] 1.4% | [5] 9.4% | [6] 6.35%

C[CH2][Sn]([CH2]C)([O]C(=O)c1ccc(OC)c(OC)c1OC)[O]C(=O)c1ccc(OC)c(OC)c1OC
inactive: [1] 41.5% | [2] 27.6% | [3] 24.6% | [4] 28.3% | [5] 19.4% | [6] 24.8%

Cl/C(=C\c1ccccc1)c1ccccc1
inactive: [1] 20.4% | [2] -6.55% | [3] -5.7% | [4] -42.5% | [5] 7.7% | [6] -6.55%

CC[N+](C)(CC)CCOC(=O)c1ccccc1Oc1ccc(C)cc1
inactive: [1] 23.1% | [2] -2.45% | [3] 7.8% | [4] -11.8% | [5] -2.1% | [6] 0.9%

CC1CC(C)NC(=O)N1 (stereo unspecified)
inactive: [1] -13% | [2] 13.5% | [3] -13.9% | [4] 16.1% | [5] 15.8% | [6] 0.4%

CCOc1ccc2c(c1)C(C)(C)CCC2(C)C
inactive: [1] 3.55% | [2] -7.75% | [3] -5.9% | [4] -38.5% | [5] 1.4% | [6] 6.05%

O=C(Nc1ccc(Cl)cc1Cl)C(=O)C(C(=O)c1ccc2ccccc2c1)C1OC(=O)c2ccccc21 (stereo unspecified)
inactive: [1] 13.4% | [2] 21.6% | [3] 2.7% | [4] 15.9% | [5] -12.6% | [6] -6.45%

O=C(Nc1ccc(F)cc1)Nc1ccc(F)cc1
inactive: [1] 3.4% | [2] -10.9% | [3] -3.25% | [4] -43.7% | [5] -32.9% | [6] -16.6%

O=C(Cc1ccccc1)Nc1ccc([N+](=O)[O-])cc1Cl
inactive: [1] 4.95% | [2] 16.1% | [3] 23.4% | [4] 2.1% | [5] 6.5% | [6] 38.1%

CCOCCOCCOc1c(Cl)cc(Cl)cc1Cl
inactive: [1] -6.65% | [2] 1.9% | [3] -7.35% | [4] -46% | [5] 30.2% | [6] -21.6%

CC(=O)Oc1cccc(OC(=O)Nc2ccc(C)c(NC(=O)Oc3cccc(OC(C)=O)c3)c2)c1
inactive: [1] 26.2% | [2] 22.6% | [3] 9.75% | [4] 19.3% | [5] -0.4% | [6] 34.5%

Nc1ccc(S(=O)(=O)S(=O)(=O)c2ccc(N)cc2)cc1
inactive: [1] -0.1% | [2] 1.95% | [3] -3.55% | [4] 12.4% | [5] -0.9% | [6] -2.95%

CCC1CNCCC1CC(=O)O (stereo unspecified)
inactive: [1] 7.95% | [2] -12.8% | [3] -2.05% | [4] 24.8% | [5] -1.2% | [6] -22.2%
